PubChem BioAssay
Calls of active or inactive are those of the source. How the calls were made is not given here.

Target: L-lactate dehydrogenase (Plasmodium falciparum (isolate CDC / Honduras)) (UniProt Q27743)
Assay: PfLDH activity inhibition – cell lysate, 3D7 strain, counter-screen for P. falciparum growth inhibition project (AID 2304);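 further: 0% = vehicle and 100% = reference inhibitor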
Settings: P. falciparum 3D7 crude extract, LDH APAD/NBT absorbance; at 2 µM; active compounds read high

Chain of L-lactate dehydrogenase (Plasmodium falciparum (isolate CDC / Honduras)) (Q27743 whole entry, looked up): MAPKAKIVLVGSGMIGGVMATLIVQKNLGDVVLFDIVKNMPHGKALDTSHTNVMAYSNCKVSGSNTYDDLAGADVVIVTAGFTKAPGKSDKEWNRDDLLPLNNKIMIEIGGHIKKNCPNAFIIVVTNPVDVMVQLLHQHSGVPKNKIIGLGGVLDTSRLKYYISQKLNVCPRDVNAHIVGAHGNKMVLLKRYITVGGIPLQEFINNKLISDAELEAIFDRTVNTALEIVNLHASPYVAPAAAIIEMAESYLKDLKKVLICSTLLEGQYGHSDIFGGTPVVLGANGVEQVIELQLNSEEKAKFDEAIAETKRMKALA

Q: For `COc1ccc(N2CCN(CCCCNC(=O)c3ccc(NC(=O)c4ccc(Cl)cc4)cc3)CC2)c(C)c1`, which inhibition is on record?
A: Its inhibition is 0% (inactive).

Q: For `Nc1cc2c(C3CCN(CC4CCN(C(=O)/C=C/c5ccc(Cl)c(Cl)c5)CC4)CC3)c[nH]c2cn1`, which inhibition is on record?
A: Its inhibition is -3% (inactive).

Q: With `O=C(Nc1ccc(-c2ccc(-c3nc4ccc(C(F)(F)F)cc4[nH]3)s2)cc1)c1ccoc1` as the molecule, how does the inhibition read?
A: The inhibition was 3% (inactive).

Q: Which inhibition does the source give for `Cc1cccc(CN2CCC(CNC(=O)c3cc4c(-c5ccccc5F)nn(C)c4s3)CC2)c1` here?
A: Its inhibition is -4% (inactive).

Q: With `CCc1c(CCNC/C=C/C=C/CNCCc2ccc(OC)c(OC)c2CC)ccc(OC)c1OC` as the molecule, how does the inhibition read?
A: The inhibition was 3% (inactive).

Q: Which inhibition does the source give for `CC(C)C(C(=O)n1cc2c(ccc3nc(N)nc(N)c32)n1)C(C)C` here?
A: Its inhibition is -6% (inactive).

Q: For `Cc1cccc(Nc2nc3nonc3nc2Nc2cccc(Cl)c2Cl)c1C`, which inhibition is on record?
A: Its inhibition is 2% (inactive).

Q: Which inhibition does the source give for `COc1cccc(CCc2ccc(O)c3c2C[C@H]2C[C@H]4[C@H](N(C)C)C(=O)C(C(N)=O)=C(O)[C@@]4(O)C(=O)C2=C3O)c1` here?
A: The inhibition was -4% (inactive).

Q: For `CCOC(=O)c1ccc(NC(=O)N(Cc2ccc(-c3ccc(CN4CCNCC4)cc3)cc2)Cc2cccnc2)cc1`, which inhibition is on record?
A: Its inhibition is 2% (inactive).

Q: With `COc1cc(NC(=O)/C=C/c2cc(F)cc(F)c2F)cc(OCCN2CCCCC2)c1` as the molecule, how does the inhibition read?
A: Its inhibition is 0% (inactive).

Q: With `CC(C)Cn1c(N)cc(=O)n(C)c1=O` as the molecule, how does the inhibition read?
A: Its inhibition is 3% (inactive).

Q: Which inhibition does the source give for `COc1ccc(-c2nc(NC(=O)Cc3ccc4c(c3)OCCO4)sc2C)cc1` here?
A: The inhibition was 2% (inactive).

Q: Which inhibition does the source give for `COc1ccc(-c2nc3c(NCc4ccccc4)nccc3[nH]2)c(OC)c1` here?
A: Its inhibition is 4% (inactive).

Q: With `Cc1cccc(CN2CCC(C(=O)Nc3ccc(-c4nc5ccccc5[nH]4)cc3)CC2)n1` as the molecule, how does the inhibition read?
A: The inhibition was 6% (inactive).

Q: Which inhibition does the source give for `Cc1ccc(C2CCN(CCCCNC(=O)c3ccc(NC(=O)c4ccc(Cl)cc4)cc3)CC2)c(OCC(F)(F)F)c1` here?
A: Its inhibition is -4% (inactive).

Q: For `CN(C)CC1CCCN1Cc1ccccc1-c1cnn(C)c(=O)c1Oc1ccccc1F` (stereo unspecified), which inhibition is on record?
A: Its inhibition is -1% (inactive).

Q: For `CC(C)(C)OC(=O)NCC(=O)N(Cc1ccccc1)Cc1ccccc1`, which inhibition is on record?
A: The inhibition was 2% (inactive).

Q: For `COc1cc(C(=O)N2CCOC(CCN3CCC[C@H]3C(=O)Nc3ccccc3)(c3ccc(Cl)c(Cl)c3)C2)cc(OC)c1OC` (stereo partly specified), which inhibition is on record?
A: The inhibition was -2% (inactive).

Q: Which inhibition does the source give for `O=C(/C=C/c1ccc(Cl)c(Cl)c1)NCCCCCCN1CCCN(C(=O)Nc2ccc(F)c(Cl)c2)CC1` here?
A: The inhibition was 0% (inactive).

Q: With `Cc1nc(NCc2ccccc2)cc(NCC(O)c2ccc(O)cc2)n1` (stereo unspecified) as the molecule, how does the inhibition read?
A: Its inhibition is -2% (inactive).

Q: With `Cc1nc(-c2ccc(-c3ccc(NC(=O)Nc4ccc(I)c(OCCN(C)C)c4)cc3)c(C)c2)no1` as the molecule, how does the inhibition read?
A: Its inhibition is 2% (inactive).

Q: With `Nc1nc(N)c2c(ccc3c2ccn3CCCC2CCCNC2)n1` (stereo unspecified) as the molecule, how does the inhibition read?
A: Its inhibition is -4% (inactive).

Q: For `CCc1cn2c3c(cc(C(=O)N[C@@H](Cc4ccccc4)[C@H](O)CNC4CCOCC4)cc13)N(C)S(=O)(=O)C2`, which inhibition is on record?
A: The inhibition was -1% (inactive).

Q: Which inhibition does the source give for `CNC(=O)/C=C/c1cc(NC(=O)Nc2cc(C)nc3c(F)cccc23)ccc1OC` here?
A: Its inhibition is 2% (inactive).

Q: For `CC(C)Cn1cc(C2CCN(CCN3CCC(CNC(=O)c4ccc(NC(=O)c5cc(Cl)cc(Cl)c5)cc4)CC3)CC2)c2ccccc21`, which inhibition is on record?
A: The inhibition was -2% (inactive).

Q: For `O=C(NCCCNc1ccnc2cc(Cl)ccc12)c1ccccc1F`, which inhibition is on record?
A: The inhibition was 3% (inactive).

System: not listed separately
Assay: inhibition of 3D7 malaria parasite growth – strain 3D7 (AID 2306);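 further: 0% = DMSO wells and 100% = chloroquine plus artemisinin control wells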
Settings: P. falciparum 3D7 erythrocytic growth, LDH absorbance, 72 h; at 2 µM; active compounds read high

Q: With `Cc1ccccc1N1CCN(c2ccc(C(=O)NC(C)C)cn2)CC1` as the molecule, how does the growth inhibition read?
A: The growth inhibition was 89% (active).

Q: For `COc1ccc2nccc([C@@H](O)CN3CCC(NC(=O)c4ccc(C5(C(F)(F)F)N=N5)cc4)CC3)c2c1`, which growth inhibition is on record?
A: Its growth inhibition is 97% (active).

Q: For `Cc1ccccc1C1CCN(C2CCC(NC(=O)/C=C/c3ccc(Cl)cc3)CC2)CC1` (stereo unspecified), which growth inhibition is on record?
A: Its growth inhibition is 99% (active).

Q: For `Cc1cccc2[nH]c(-c3ccc(-c4ccc(CN5CCCC(O)C5)cc4)s3)nc12` (stereo unspecified), which growth inhibition is on record?
A: The growth inhibition was 101% (active).

Q: For `COc1cc(NC(=O)/C=C/c2cc(F)cc(F)c2F)cc(OCCN2CCC3(CC2)OCCO3)c1`, which growth inhibition is on record?
A: The growth inhibition was 98% (active).

Q: For `Cc1ccccc1Cc1cccc(/N=C(\N)Nc2ccc(Cl)cc2)n1`, which growth inhibition is on record?
A: Its growth inhibition is 91% (active).

Q: For `CCCCCC(C)NC[C@@H](O)[C@H](Cc1ccccc1)NC(=O)c1cc(NCC)cc(N2CCCCS2(=O)=O)c1` (stereo partly specified), which growth inhibition is on record?
A: Its growth inhibition is 98% (active).

Q: Which growth inhibition does the source give for `O=[N+]([O-])c1ccc(C=NNc2nc(Nc3ccccc3)nc(Nc3ccccc3)n2)o1` here?
A: The growth inhibition was 94% (active).

Q: For `CCNc1cc(C(=O)N[C@@H](Cc2cccc(Cl)c2)[C@H](O)CNC(C)CCCC(C)C)cc(N2CCCCS2(=O)=O)c1` (stereo partly specified), which growth inhibition is on record?
A: The growth inhibition was 98% (active).

Q: Which growth inhibition does the source give for `CN(C)Cc1ccc(-c2ccc3ccnc(N)c3c2)cc1` here?
A: Its growth inhibition is 100% (active).

Q: Which growth inhibition does the source give for `O=C(Nc1ccc(N2CCNCC2)cc1)c1ccn2ncc(-c3cccc(Cl)c3)c2n1` here?
A: Its growth inhibition is 96% (active).

Q: With `COc1ccc(-c2ccc(NC(=O)c3cccc(Cl)c3)cc2)cc1CN1CCCN(C)CC1` as the molecule, how does the growth inhibition read?
A: Its growth inhibition is 95% (active).

Q: For `CCC(C)c1ccc(-n2c(Nc3ccccc3)nc3cc(S(N)(=O)=O)ccc32)cc1` (stereo unspecified), which growth inhibition is on record?
A: Its growth inhibition is 88% (active).

Q: For `Cc1c(C(=O)Nc2cc(Sc3ccc(F)cc3)cc([N+](=O)[O-])c2)sc2ncn(Cc3cccc(F)c3)c(=O)c12`, which growth inhibition is on record?
A: The growth inhibition was 100% (active).

Q: Which growth inhibition does the source give for `COc1ccc(N2CCN(CCCCNC(=O)c3ccc(NC(=O)c4ccc(Cl)cc4)cc3)CC2)c(C)c1` here?
A: Its growth inhibition is 100% (active).

Q: Which growth inhibition does the source give for `Nc1cc2c(C3CCN(CC4CCN(C(=O)/C=C/c5ccc(Cl)c(Cl)c5)CC4)CC3)c[nH]c2cn1` here?
A: Its growth inhibition is 101% (active).

Q: With `O=C(Nc1ccc(-c2ccc(-c3nc4ccc(C(F)(F)F)cc4[nH]3)s2)cc1)c1ccoc1` as the molecule, how does the growth inhibition read?
A: The growth inhibition was 94% (active).

Q: For `Cc1cccc(CN2CCC(CNC(=O)c3cc4c(-c5ccccc5F)nn(C)c4s3)CC2)c1`, which growth inhibition is on record?
A: The growth inhibition was 85% (active).

Q: Which growth inhibition does the source give for `CCc1c(CCNC/C=C/C=C/CNCCc2ccc(OC)c(OC)c2CC)ccc(OC)c1OC` here?
A: Its growth inhibition is 100% (active).

Q: With `CC(C)C(C(=O)n1cc2c(ccc3nc(N)nc(N)c32)n1)C(C)C` as the molecule, how does the growth inhibition read?
A: Its growth inhibition is 98% (active).

Q: For `Cc1cccc(Nc2nc3nonc3nc2Nc2cccc(Cl)c2Cl)c1C`, which growth inhibition is on record?
A: Its growth inhibition is 91% (active).

Q: Which growth inhibition does the source give for `COc1cccc(CCc2ccc(O)c3c2C[C@H]2C[C@H]4[C@H](N(C)C)C(=O)C(C(N)=O)=C(O)[C@@]4(O)C(=O)C2=C3O)c1` here?
A: Its growth inhibition is 93% (active).

Q: With `CCOC(=O)c1ccc(NC(=O)N(Cc2ccc(-c3ccc(CN4CCNCC4)cc3)cc2)Cc2cccnc2)cc1` as the molecule, how does the growth inhibition read?
A: Its growth inhibition is 94% (active).

Q: Which growth inhibition does the source give for `COc1cc(NC(=O)/C=C/c2cc(F)cc(F)c2F)cc(OCCN2CCCCC2)c1` here?
A: The growth inhibition was 102% (active).

Q: Which growth inhibition does the source give for `CC(C)Cn1c(N)cc(=O)n(C)c1=O` here?
A: The growth inhibition was 100% (active).

Q: With `COc1ccc(-c2nc(NC(=O)Cc3ccc4c(c3)OCCO4)sc2C)cc1` as the molecule, how does the growth inhibition read?
A: The growth inhibition was 100% (active).

Q: For `COc1ccc(-c2nc3c(NCc4ccccc4)nccc3[nH]2)c(OC)c1`, which growth inhibition is on record?
A: The growth inhibition was 99% (active).

Q: With `Cc1cccc(CN2CCC(C(=O)Nc3ccc(-c4nc5ccccc5[nH]4)cc3)CC2)n1` as the molecule, how does the growth inhibition read?
A: Its growth inhibition is 96% (active).

Q: With `Cc1ccc(C2CCN(CCCCNC(=O)c3ccc(NC(=O)c4ccc(Cl)cc4)cc3)CC2)c(OCC(F)(F)F)c1` as the molecule, how does the growth inhibition read?
A: Its growth inhibition is 99% (active).

Q: Which growth inhibition does the source give for `CN(C)CC1CCCN1Cc1ccccc1-c1cnn(C)c(=O)c1Oc1ccccc1F` (stereo unspecified) here?
A: Its growth inhibition is 95% (active).

Q: With `CC(C)(C)OC(=O)NCC(=O)N(Cc1ccccc1)Cc1ccccc1` as the molecule, how does the growth inhibition read?
A: The growth inhibition was 97% (active).

Q: For `COc1cc(C(=O)N2CCOC(CCN3CCC[C@H]3C(=O)Nc3ccccc3)(c3ccc(Cl)c(Cl)c3)C2)cc(OC)c1OC` (stereo partly specified), which growth inhibition is on record?
A: The growth inhibition was 98% (active).

Q: With `O=C(/C=C/c1ccc(Cl)c(Cl)c1)NCCCCCCN1CCCN(C(=O)Nc2ccc(F)c(Cl)c2)CC1` as the molecule, how does the growth inhibition read?
A: The growth inhibition was 98% (active).

Q: For `Cc1nc(NCc2ccccc2)cc(NCC(O)c2ccc(O)cc2)n1` (stereo unspecified), which growth inhibition is on record?
A: Its growth inhibition is 85% (active).

Q: Which growth inhibition does the source give for `Cc1nc(-c2ccc(-c3ccc(NC(=O)Nc4ccc(I)c(OCCN(C)C)c4)cc3)c(C)c2)no1` here?
A: The growth inhibition was 101% (active).

Q: For `Nc1nc(N)c2c(ccc3c2ccn3CCCC2CCCNC2)n1` (stereo unspecified), which growth inhibition is on record?
A: Its growth inhibition is 98% (active).

Q: For `CCc1cn2c3c(cc(C(=O)N[C@@H](Cc4ccccc4)[C@H](O)CNC4CCOCC4)cc13)N(C)S(=O)(=O)C2`, which growth inhibition is on record?
A: The growth inhibition was 99% (active).

Q: With `CNC(=O)/C=C/c1cc(NC(=O)Nc2cc(C)nc3c(F)cccc23)ccc1OC` as the molecule, how does the growth inhibition read?
A: The growth inhibition was 98% (active).

Q: With `CC(C)Cn1cc(C2CCN(CCN3CCC(CNC(=O)c4ccc(NC(=O)c5cc(Cl)cc(Cl)c5)cc4)CC3)CC2)c2ccccc21` as the molecule, how does the growth inhibition read?
A: Its growth inhibition is 91% (active).

Q: Which growth inhibition does the source give for `O=C(NCCCNc1ccnc2cc(Cl)ccc12)c1ccccc1F` here?
A: Its growth inhibition is 100% (active).
